Rows were chosen to be rich in hits. Some 9.2% of all compounds tested hit in one or more screens of this group.
Rab9 prom act: activates the Rab9 promoter; 320,000 compounds, 2.8% hits; Potency, µM (series often up to 9.22 µM), for inactives: top-dose activation, negative = inhibition, hits mostly activators; Huh7 Rab9 promoter-luciferase reporter, luminescence, 24 h; AID 485297; also: % of control where 0% means no effect; nearly all actives have a fitted effect of over 60% in size
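Stable Rab9-luc Huh7, 1500 cells/well, 2 h settle; cmpd in DMSO, 24 h, 37 °C/5% CO2; luciferase reagent 10 min RT; luminescence.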
ELG1 repair inh: ELG1-dependent DNA repair inhibition | HEK293T ELG1-luciferase reporter, luminescence, 16 h; DNA damage induced by 5-fluorouridine | Potency, µM (highest dose often 46.1 µM), without a hit: at the highest dose activity change, negative = inhibition, hits mostly inhibitors | 330,000 compounds, 2.3% hits; also: % is scaled to controls: 0 for no effect and ±100 for the full control effect; nearly all actives have a fitted effect of over 55% in size
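Reporter activity after DNA damage by 5-fluorouridine is monitored. Compound-treated cells incubate 16 hr at 37 °C, then ONE-Glo is added for 30 min before luminescence reading.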
FLuc counter: counter-screen for miR-21 project: firefly luciferase inhibitors or activators; purified FLuc, Km substrates, luminescence inhibition; Potency, µM (highest dose often 57.5 µM), without a hit: top-dose activity change, negative = inhibition, actives largely listed as inhibitors; 360,000 compounds, 6.9% hits; AID 588342;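 also: plate controls were vehicle for no effect and reference inhibitor for full effect; nearly all actives have a fitted effect of over 55% in size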
Target sequence (P08659 whole entry, looked up): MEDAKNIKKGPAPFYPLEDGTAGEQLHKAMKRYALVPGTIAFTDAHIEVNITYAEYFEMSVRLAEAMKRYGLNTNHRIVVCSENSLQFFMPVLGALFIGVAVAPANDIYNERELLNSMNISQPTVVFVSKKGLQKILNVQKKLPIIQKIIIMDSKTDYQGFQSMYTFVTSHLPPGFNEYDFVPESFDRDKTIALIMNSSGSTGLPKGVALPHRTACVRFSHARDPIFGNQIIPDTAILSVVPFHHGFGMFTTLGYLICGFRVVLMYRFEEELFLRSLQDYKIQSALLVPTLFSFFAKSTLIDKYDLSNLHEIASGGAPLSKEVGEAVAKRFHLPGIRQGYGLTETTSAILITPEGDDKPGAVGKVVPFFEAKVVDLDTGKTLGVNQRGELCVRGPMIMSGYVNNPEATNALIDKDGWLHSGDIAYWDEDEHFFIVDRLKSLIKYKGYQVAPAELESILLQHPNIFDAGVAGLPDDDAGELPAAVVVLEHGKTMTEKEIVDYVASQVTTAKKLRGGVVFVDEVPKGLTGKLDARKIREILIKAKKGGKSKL
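Purified P. pyralis luciferase, 10 nM final, with Km-level 10 uM D-luciferin and 10 uM ATP in 50 mM Tris acetate pH 7.5, 10 mM Mg acetate, 0.01% Tween-20, 0.05% BSA; 6-point qHTS titration about 60 µM downward; luminescence read.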
NPC1 promoter act: NPC1 promoter activation. AID 485313. Potency, µM (doses to about 9.22 µM), without a hit: top-dose activation, actives largely listed as activators. 320,000 compounds, 2.4% hits. Huh7 NPC1 promoter luciferase reporter, 24 h; also: % of control where 0% means no effect; nearly all actives have a fitted effect of over 60% in size
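In 1536-well qHTS, Huh7 cells harboring an NPC1 promoter–luciferase construct received compound for 24 h; activation was quantified by luminescence following luciferase reagent addition.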
SMN2 splice up: increases expression of the SMN2 splice variant | HEK293 SMN2-luciferase splicing reporter, luminescence, 30-36 h | Potency, µM (top dose mostly 46.1 µM), for the others: at the top dose activity change, positive = activation, actives largely listed as activators | 210,000 compounds, 2.8% hits | AID 1458; also: % of control where 0% means no effect; nearly all actives have a fitted effect of over 55% in size
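HEK293 cells carry an SMN2 […]–luciferase reporter in which exon 7 inclusion puts luciferase in frame. Cells were plated 10-12 h before compound addition, then incubated 30-36 h at 37C. ONE-Glo luminescence was read; sodium butyrate at 4.5 mM final served as control.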
ELG1 genotoxic: induces genotoxicity in HEK293T cells with luciferase-tagged ELG1. HEK293T ELG1-luciferase reporter, luminescence, 16 h. Potency, µM (series often up to 46 µM), without a hit: at the top dose activity change, positive = activation, usual class: activators. 330,000 compounds, 1.3% hits. AID 504466; also: % of control where 0% means no effect; nearly all actives have a fitted effect of over 60% in size
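ELG1-luciferase HEK293T cells, 2,000/well; compound pinned in; 16 hr, 37 °C, 5% CO2; ONE-Glo, 30 min RT; luminescence on CCD imager.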
The depositor's hits bear a star. Calls follow the shape of the dose curve; as a rule, active = well fitted curve in the direction sought with a large enough effect; inconclusive = small, poorly fitted or top-dose-only effect, or another doubt; inactive = no such curve, though single readings can be large; an effect the other way counts as inactive or inconclusive. Potency is read from the fitted curve at half-maximal effect.

How did CCOC(=O)c1c(C)[nH]c(C)c1S(=O)(=O)N1CCC(C(=O)Nc2cc(Cl)ccc2OC)CC1 do in these assays?
FLuc counter: -13%

How did CC(C)(C)c1ccc(NC(=O)Nc2ccc(F)cc2)cc1 do in these assays?
Rab9 prom act: 2.5µM*; ELG1 repair inh: inconclusive; FLuc counter: 2.4µM*; NPC1 promoter act: 1.8µM*; SMN2 splice up: 13µM*; ELG1 genotoxic: inconclusive

How did O=C(NCCCCCCNC(=O)c1ccccc1O)c1ccccc1O do in these assays?
Rab9 prom act: 3%; ELG1 repair inh: 10µM*; FLuc counter: -11%; NPC1 promoter act: 1%; ELG1 genotoxic: -12%

How did Cc1ccc(NC(=O)Cn2c(=O)ccc3cc(S(=O)(=O)N4CCC(C)CC4)ccc32)cc1Cl do in these assays?
FLuc counter: -6%

What do the screens show for `Cc1cc2nc(-c3ccc(SCC(=O)Nc4nccs4)nc3)[nH]c2cc1C`?
Rab9 prom act: 2.5µM*; ELG1 repair inh: inconclusive; FLuc counter: inconclusive; NPC1 promoter act: 3.5µM*; SMN2 splice up: inconclusive; ELG1 genotoxic: inconclusive

What do the screens show for `Cc1cc(NC(=O)CN(C)S(=O)(=O)c2cnc[nH]2)ccc1Br`?
Rab9 prom act: -2%; ELG1 repair inh: 12%; FLuc counter: -17%; NPC1 promoter act: 11%; ELG1 genotoxic: -1%

What do the screens show for `COc1ccc(SC[C@H](CC(C)C)N2CCN(C)CCC2=O)cc1`?
Rab9 prom act: 21%; ELG1 repair inh: inconclusive; FLuc counter: inconclusive; NPC1 promoter act: inconclusive; ELG1 genotoxic: inconclusive

What do the screens show for `CCOc1ccc(N2CC(C(=O)Nc3cccc(S(=O)(=O)NC4=NCCC4)c3)CC2=O)cc1` (stereo not drawn)?
Rab9 prom act: -8%; ELG1 repair inh: -15%; FLuc counter: 1%; NPC1 promoter act: -5%; ELG1 genotoxic: -2%

How did Cc1ccc(CN2CCSc3ccc(C(=O)Nc4cc(C)cc(C)c4)cc32)cc1 do in these assays?
FLuc counter: 6%; SMN2 splice up: -16%

Results for CC(=O)Nc1ccc(/C=C/c2nc(-c3ccccc3O)n[nH]2)cc1 ?
Rab9 prom act: 3.5µM*; ELG1 repair inh: inconclusive; FLuc counter: inconclusive; NPC1 promoter act: inconclusive; ELG1 genotoxic: inconclusive

How did CC(C)c1ccc(NC(=O)COC(=O)CC2CCCC2)cc1 do in these assays?
ELG1 repair inh: 21%; ELG1 genotoxic: 4%

What do the screens show for `O=C1/C(=C\c2cc(Br)cc(Br)c2O)SC(=S)N1Cc1ccccc1`?
Rab9 prom act: -1%; ELG1 repair inh: 23µM*; FLuc counter: inconclusive; NPC1 promoter act: -1%; ELG1 genotoxic: -18%

How did O=C(NCCSc1ccccn1)c1ccc(Cl)cc1Cl do in these assays?
Rab9 prom act: 1.1µM*; ELG1 repair inh: inconclusive; FLuc counter: inconclusive; NPC1 promoter act: 0.79µM*; SMN2 splice up: 3.2µM*; ELG1 genotoxic: -10%

What do the screens show for `CC1Sc2ccc(S(=O)(=O)CCC(=O)N3CCN(c4ccccc4F)CC3)cc2NC1=O` (stereo not drawn)?
Rab9 prom act: -2%; ELG1 repair inh: inconclusive; FLuc counter: -1%; NPC1 promoter act: -4%; ELG1 genotoxic: -8%

Results for C=CCOC(=O)C(C#N)c1nc2ccccc2nc1N1CCN(c2ccccc2OCC)CC1 (stereo not drawn) ?
Rab9 prom act: 1%; ELG1 repair inh: 15µM*; FLuc counter: 3%; NPC1 promoter act: -2%; SMN2 splice up: 12%; ELG1 genotoxic: -5%

What do the screens show for `Cc1ccc2cccc(Oc3ncnc4scc(-c5ccc(Cl)cc5)c34)c2n1`?
Rab9 prom act: -2%; ELG1 repair inh: -7%; FLuc counter: 6%; NPC1 promoter act: -3%; SMN2 splice up: -24%; ELG1 genotoxic: -4%

What do the screens show for `COc1ccc(OCC(=O)NCCc2c[nH]c3ccccc23)cc1`?
Rab9 prom act: -1%; ELG1 repair inh: 0%; FLuc counter: 1%; NPC1 promoter act: -1%; ELG1 genotoxic: -2%

Results for CCC(Cc1ccccc1)NC(=O)c1cc(S(=O)(=O)N2CCCCC2)c[nH]1 (stereo not drawn) ?
Rab9 prom act: 1%; ELG1 repair inh: -3%; FLuc counter: -2%; NPC1 promoter act: -3%; ELG1 genotoxic: 1%

How did N#C/C(=C\c1ccccc1)C(=O)Nc1ccccn1 do in these assays?
Rab9 prom act: 5%; ELG1 repair inh: 12%; FLuc counter: 15µM*; NPC1 promoter act: 0%; ELG1 genotoxic: 0%

How did Cc1cc(Cl)ccc1OCC(=O)NCCOc1nc(N2CCOCC2)nc(N2CCOCC2)n1 do in these assays?
Rab9 prom act: 8%; ELG1 repair inh: 10µM*; FLuc counter: 5%; NPC1 promoter act: -3%; SMN2 splice up: -7%; ELG1 genotoxic: 2%

What do the screens show for `COc1ccccc1CNC(=O)COc1ccccc1C(=O)c1cnn(-c2ccccc2)c1`?
Rab9 prom act: 17%; ELG1 repair inh: inconclusive; FLuc counter: 9.5µM*; NPC1 promoter act: 16%; ELG1 genotoxic: 7%

What do the screens show for `CCOC(=O)c1cnc(SCC(=O)c2ccc(Cl)cc2)nc1N`?
Rab9 prom act: 1%; ELG1 repair inh: inconclusive; FLuc counter: -2%; NPC1 promoter act: 9%; SMN2 splice up: -9%; ELG1 genotoxic: inconclusive

Results for Fc1ccc(COc2ccc(C(=S)N3CCCC3)cc2)cc1 ?
Rab9 prom act: 1.3µM*; ELG1 repair inh: inconclusive; FLuc counter: 21µM*; NPC1 promoter act: 2.2µM*; ELG1 genotoxic: inconclusive

What do the screens show for `Cc1cccc(N2CCc3c2nc2ccc(Br)cc2c3N)c1`?
Rab9 prom act: 3%; ELG1 repair inh: inconclusive; FLuc counter: 8.5µM*; NPC1 promoter act: -1%; SMN2 splice up: -9%; ELG1 genotoxic: -6%

What do the screens show for `CC(C)(C)c1ccc(-c2nnc(N)s2)cc1`?
Rab9 prom act: 1.4µM*; ELG1 repair inh: inconclusive; FLuc counter: 1.9µM*; NPC1 promoter act: 1.4µM*; ELG1 genotoxic: inconclusive

How did Cn1c(=O)c2c(nc(Oc3cccc(O)c3)n2C)n(C)c1=O do in these assays?
Rab9 prom act: 0%; ELG1 repair inh: -18%; FLuc counter: 1%; NPC1 promoter act: 0%; ELG1 genotoxic: -3%

How did O=C(NCCCn1ccnc1)c1cc(-c2ccc(Cl)cc2)nc2ccccc12 do in these assays?
Rab9 prom act: -5%; ELG1 repair inh: 0%; FLuc counter: 24µM*; NPC1 promoter act: 0%; SMN2 splice up: 1%; ELG1 genotoxic: -13%
